Laboratory results published in the supplement of paper PMC10849652.
About 7,900 targets were measured; listed, in parts, are those with a hit and a random draw of the rest. About 0.6% of all pairs of compound and target were hits.

Assays:
Experiment in all cases: log2 fold change, soluble protein after heating vs DMSO (PISA); higher = thermal stabilisation; K562 cells, 10 uM, 30 min; active = over 0.2 and 3.5 SD of the protein, either way, in both replicates (recomputed)
[1] = compound: C1=CC=C(C=C1)[C@H](COC2=CC3=C(C=C2)NC(=O)N3)NC(=O)C4=CC=CN(C4=O)CC5=CC(=C(C=C5)F)F
In short: (§1)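 K562 cells at 2×10^6 cells/mL were exposed to 10 μM compound for 30 min, then aliquots were heated for 3 min across 48°C-58°C, pooled, and extracted in PBS containing 0.5% NP-40 at 4°C. The supernatant after 21,000xg for 90 min was taken as soluble protein and measured by TMTpro 16plex LC-MS/MS with channel sums equalised. Thermal stability is reported relative to control samples, with values from duplicates. Fold changes are given on a log2 scale.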

[2] = compound: CC1=C(SC2=C1C(=N[C@H](C3=NN=C(N32)C)CC(=O)N)C4=CC=C(C=C4)Cl)C
In short: as §1

[3] = compound: CC1=C2C(=CC=C1)N=C(N(C2=O)C3=CC=CC=C3C)CN4C=NC5=C(N=CN=C54)N
In short: as §1

[4] = compound: Cc1sc2c(c1C)C(c1ccc(Cl)cc1)=N[C@@H](CC(=O)OC(C)(C)C)c1nnc(C)n1-2
In short: as §1

[5] = compound: c1ccc([C@@H]2C[C@H]2NC2CCNCC2)cc1
In short: as §1

Measured: log2 fold change

ARL2BP (UniProt Q9Y2Y0)
Sequence of UniProt Q9Y2Y0 (Q9Y2Y0 whole entry, looked up): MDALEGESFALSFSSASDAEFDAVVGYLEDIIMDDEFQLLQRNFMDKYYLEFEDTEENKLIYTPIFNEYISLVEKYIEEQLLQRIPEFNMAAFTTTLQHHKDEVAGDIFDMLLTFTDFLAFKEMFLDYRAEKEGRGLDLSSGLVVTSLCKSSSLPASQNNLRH
inactive: [1] -0.076 | [2] 0 | [3] 0.14 | [4] 0.069 | [5] 0.017

ATP6V1H (UniProt Q9UI12)
Sequence of UniProt Q9UI12 (Q9UI12 whole entry, looked up): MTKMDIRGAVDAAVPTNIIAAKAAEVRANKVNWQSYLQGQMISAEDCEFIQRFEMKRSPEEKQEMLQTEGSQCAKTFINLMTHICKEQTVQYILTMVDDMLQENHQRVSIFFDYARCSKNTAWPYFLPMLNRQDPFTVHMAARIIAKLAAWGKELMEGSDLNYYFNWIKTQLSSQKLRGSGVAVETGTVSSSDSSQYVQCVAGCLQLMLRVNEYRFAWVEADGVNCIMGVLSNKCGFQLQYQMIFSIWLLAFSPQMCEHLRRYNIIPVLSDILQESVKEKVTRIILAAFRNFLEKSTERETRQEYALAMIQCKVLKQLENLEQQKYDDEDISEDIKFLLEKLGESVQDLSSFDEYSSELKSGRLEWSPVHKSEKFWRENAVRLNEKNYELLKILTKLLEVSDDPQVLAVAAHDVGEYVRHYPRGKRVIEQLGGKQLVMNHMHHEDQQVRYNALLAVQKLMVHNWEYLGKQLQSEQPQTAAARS
inactive: [1] -0.003 | [2] 0.065 | [3] 0.029 | [4] -0.019 | [5] -0.116

AP2A2 isoform 2 (UniProt O94973)
Sequence of UniProt O94973 (O94973 whole entry, looked up): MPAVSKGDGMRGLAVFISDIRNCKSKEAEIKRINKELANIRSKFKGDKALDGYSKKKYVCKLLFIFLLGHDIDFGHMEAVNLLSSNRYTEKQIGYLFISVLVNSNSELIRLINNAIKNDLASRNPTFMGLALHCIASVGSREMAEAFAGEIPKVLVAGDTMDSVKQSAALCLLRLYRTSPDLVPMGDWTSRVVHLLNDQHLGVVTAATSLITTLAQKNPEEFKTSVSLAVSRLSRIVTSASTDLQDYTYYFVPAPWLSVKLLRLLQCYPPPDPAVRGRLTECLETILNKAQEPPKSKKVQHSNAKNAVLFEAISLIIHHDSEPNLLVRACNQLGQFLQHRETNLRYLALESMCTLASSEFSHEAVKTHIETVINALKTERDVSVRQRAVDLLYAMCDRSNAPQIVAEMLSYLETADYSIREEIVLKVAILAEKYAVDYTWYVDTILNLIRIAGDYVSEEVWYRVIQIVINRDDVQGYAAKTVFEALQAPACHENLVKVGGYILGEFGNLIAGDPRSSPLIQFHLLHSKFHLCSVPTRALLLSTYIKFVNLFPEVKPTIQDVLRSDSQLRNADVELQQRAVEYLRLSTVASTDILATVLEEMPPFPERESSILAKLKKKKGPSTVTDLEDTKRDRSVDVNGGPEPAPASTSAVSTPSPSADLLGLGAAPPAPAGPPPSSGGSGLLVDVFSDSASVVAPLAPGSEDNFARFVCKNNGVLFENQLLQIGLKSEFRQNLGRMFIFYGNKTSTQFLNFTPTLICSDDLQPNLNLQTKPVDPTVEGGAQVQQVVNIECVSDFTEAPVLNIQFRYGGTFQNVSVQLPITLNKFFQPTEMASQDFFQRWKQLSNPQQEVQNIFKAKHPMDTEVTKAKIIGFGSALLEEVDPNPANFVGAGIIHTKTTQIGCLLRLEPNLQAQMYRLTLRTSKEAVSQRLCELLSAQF
inactive: [1] -0.021 | [2] -0.02 | [3] 0.04 | [4] 0.048 | [5] 0.028

ARL1 (UniProt P40616)
Sequence of UniProt P40616 (P40616 whole entry, looked up): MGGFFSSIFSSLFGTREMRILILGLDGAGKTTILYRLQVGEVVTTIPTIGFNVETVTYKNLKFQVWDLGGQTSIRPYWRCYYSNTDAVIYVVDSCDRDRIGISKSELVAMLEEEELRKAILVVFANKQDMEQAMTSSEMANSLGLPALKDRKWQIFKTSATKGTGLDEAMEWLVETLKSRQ
inactive: [1] -0.084 | [2] 0.057 | [3] 0.079 | [4] -0.1 | [5] -0.048

BTAF1 (UniProt O14981)
inactive: [1] 0.051 | [2] -0.003 | [3] 0.124 | [4] 0.005 | [5] 0.055

ATP6V1C1 (UniProt P21283)
Sequence of UniProt P21283 (P21283 whole entry, looked up): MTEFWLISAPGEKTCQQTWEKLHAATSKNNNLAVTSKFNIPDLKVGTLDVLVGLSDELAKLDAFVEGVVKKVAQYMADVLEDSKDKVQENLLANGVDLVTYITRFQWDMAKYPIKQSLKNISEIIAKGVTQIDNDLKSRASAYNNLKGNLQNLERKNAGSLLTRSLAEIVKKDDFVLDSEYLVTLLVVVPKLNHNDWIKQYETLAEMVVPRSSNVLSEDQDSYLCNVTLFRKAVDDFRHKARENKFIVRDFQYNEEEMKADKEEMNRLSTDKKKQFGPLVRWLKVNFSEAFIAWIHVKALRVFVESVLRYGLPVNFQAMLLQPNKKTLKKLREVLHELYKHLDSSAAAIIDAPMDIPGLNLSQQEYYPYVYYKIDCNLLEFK
inactive: [1] -0.011 | [2] 0.004 | [3] 0.05 | [4] -0.002 | [5] -0.039

ANP32E (UniProt Q9BTT0)
Sequence of UniProt Q9BTT0 (Q9BTT0 whole entry, looked up): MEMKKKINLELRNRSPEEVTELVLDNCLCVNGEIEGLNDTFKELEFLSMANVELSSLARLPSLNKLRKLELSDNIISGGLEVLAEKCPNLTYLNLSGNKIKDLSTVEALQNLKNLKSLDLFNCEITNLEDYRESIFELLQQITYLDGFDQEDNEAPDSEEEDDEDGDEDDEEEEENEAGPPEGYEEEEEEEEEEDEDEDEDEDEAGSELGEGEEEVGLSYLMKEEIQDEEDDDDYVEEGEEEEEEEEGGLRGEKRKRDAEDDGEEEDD
inactive: [1] -0.092 | [2] -0.037 | [3] 0.14 | [4] -0.012 | [5] 0.075

AMFR (UniProt Q9UKV5)
Sequence of UniProt Q9UKV5 (Q9UKV5 whole entry, looked up): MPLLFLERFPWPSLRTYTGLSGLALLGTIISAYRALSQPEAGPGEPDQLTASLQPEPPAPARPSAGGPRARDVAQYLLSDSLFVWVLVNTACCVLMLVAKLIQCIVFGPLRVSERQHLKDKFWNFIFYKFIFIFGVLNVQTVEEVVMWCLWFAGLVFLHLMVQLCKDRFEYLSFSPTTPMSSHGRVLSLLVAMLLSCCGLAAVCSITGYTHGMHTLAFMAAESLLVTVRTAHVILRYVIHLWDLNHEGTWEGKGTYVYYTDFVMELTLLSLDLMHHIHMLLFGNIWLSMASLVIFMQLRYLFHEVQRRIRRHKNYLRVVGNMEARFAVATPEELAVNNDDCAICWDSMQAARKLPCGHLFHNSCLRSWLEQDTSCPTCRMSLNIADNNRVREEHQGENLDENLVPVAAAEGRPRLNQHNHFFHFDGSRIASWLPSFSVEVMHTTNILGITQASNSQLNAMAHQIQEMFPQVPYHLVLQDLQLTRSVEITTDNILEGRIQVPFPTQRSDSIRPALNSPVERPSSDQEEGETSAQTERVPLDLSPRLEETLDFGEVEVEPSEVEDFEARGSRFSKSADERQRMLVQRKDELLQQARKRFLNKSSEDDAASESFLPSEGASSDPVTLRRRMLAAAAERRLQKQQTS
inactive: [1] -0.043 | [2] -0.004 | [3] 0.023 | [4] 0.024 | [5] -0.046

ATOX1 (UniProt O00244)
Sequence of UniProt O00244 (O00244 whole entry, looked up): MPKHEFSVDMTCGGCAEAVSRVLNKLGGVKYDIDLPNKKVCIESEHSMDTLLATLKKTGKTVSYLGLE
inactive: [1] 0.033 | [2] 0.124 | [3] 0.101 | [4] -0.153 | [5] 0.008

APLP2 (UniProt Q06481)
inactive: [1] 0.003 | [2] -0.003 | [3] 0 | [4] 0.036 | [5] 0.038

AGPAT3 isoform 3 (UniProt Q9NRZ7)
Sequence of UniProt Q9NRZ7 (Q9NRZ7 whole entry, looked up): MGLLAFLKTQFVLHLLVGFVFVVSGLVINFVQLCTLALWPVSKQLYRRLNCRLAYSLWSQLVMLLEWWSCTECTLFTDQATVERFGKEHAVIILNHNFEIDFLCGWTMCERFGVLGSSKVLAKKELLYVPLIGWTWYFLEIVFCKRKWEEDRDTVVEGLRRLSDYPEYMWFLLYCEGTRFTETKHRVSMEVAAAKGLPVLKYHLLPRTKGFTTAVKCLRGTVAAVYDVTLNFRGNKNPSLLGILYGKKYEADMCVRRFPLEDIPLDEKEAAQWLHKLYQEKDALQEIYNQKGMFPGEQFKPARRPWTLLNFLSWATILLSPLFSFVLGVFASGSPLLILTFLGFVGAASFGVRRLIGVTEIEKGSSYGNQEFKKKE
inactive: [1] -0.012 | [2] 0.064 | [3] 0.021 | [4] -0.048 | [5] -0.024

AKT2 (UniProt P31751)
Sequence of UniProt P31751 (P31751 whole entry, looked up): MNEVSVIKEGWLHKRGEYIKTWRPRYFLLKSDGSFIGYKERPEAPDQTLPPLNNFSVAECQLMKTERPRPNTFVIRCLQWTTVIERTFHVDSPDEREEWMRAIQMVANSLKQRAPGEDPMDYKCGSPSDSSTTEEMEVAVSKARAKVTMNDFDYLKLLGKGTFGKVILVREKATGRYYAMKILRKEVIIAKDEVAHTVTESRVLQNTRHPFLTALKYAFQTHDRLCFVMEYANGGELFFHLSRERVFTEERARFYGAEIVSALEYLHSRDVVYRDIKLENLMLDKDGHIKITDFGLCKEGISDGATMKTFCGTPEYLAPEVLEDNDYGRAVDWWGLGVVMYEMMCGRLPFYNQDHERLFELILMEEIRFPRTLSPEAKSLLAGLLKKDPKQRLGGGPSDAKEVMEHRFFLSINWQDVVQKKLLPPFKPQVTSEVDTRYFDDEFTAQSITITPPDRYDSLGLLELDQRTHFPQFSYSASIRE
inactive: [1] -0.124 | [2] 0.055 | [3] 0.061 | [4] 0.009 | [5] -0.028

BID isoform 2 (UniProt P55957)
Sequence of UniProt P55957 (P55957 whole entry, looked up): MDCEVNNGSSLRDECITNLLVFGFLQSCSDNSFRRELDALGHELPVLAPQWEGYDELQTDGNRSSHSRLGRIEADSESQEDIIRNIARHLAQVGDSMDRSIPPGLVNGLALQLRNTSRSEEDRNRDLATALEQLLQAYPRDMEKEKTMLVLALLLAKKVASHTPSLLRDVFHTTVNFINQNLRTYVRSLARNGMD
inactive: [1] -0.036 | [2] 0.059 | [3] 0.081 | [4] -0.076 | [5] -0.053

ACSL5 isoform 3 (UniProt Q9ULC5)
Sequence of UniProt Q9ULC5 (Q9ULC5 whole entry, looked up): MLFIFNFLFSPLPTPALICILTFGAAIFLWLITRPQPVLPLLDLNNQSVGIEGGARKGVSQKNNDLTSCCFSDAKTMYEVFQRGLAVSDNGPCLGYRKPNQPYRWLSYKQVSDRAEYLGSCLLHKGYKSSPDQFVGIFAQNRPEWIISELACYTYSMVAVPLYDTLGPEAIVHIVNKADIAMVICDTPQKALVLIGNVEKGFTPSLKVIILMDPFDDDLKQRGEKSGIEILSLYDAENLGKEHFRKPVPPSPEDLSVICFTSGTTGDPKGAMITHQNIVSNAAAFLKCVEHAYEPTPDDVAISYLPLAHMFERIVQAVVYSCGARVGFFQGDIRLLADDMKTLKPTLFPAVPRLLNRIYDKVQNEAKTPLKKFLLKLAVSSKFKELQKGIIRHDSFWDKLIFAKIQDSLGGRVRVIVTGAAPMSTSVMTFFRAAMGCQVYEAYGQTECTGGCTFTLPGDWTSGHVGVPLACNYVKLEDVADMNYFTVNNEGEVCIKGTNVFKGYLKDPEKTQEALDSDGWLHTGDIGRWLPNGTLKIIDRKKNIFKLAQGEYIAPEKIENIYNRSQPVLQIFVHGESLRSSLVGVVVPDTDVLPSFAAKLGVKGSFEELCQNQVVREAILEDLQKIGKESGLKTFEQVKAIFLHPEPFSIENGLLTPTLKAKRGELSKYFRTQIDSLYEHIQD
inactive: [1] -0.024 | [2] 0.043 | [3] 0.101 | [4] 0.057 | [5] -0.178
